# Like-named read-outs stand apart in the source and are kept apart here.
# How the values were obtained:
# Set-up in all cases: species or system human, MV4-11 + K-562 + COLO205 + SK-N-BE2 + OVCAR-8
# BTK = conditions: read-out: apparent Kd, n = 1
# NQO1 = conditions: read-out: apparent Kd; compound concentrations:100 nM and 1000 nM (sheet 'Samples'); n = 1
# EPHA5 = conditions: read-out: apparent Kd, n = 1
# EPHB1 = conditions: read-out: apparent Kd, n = 1
# PLK4 = conditions: read-out: apparent Kd, n = 1
# TNK2 = conditions: read-out: apparent Kd, n = 1
# DDR2 = conditions: read-out: apparent Kd; compound concentrations:100 nM and 1000 nM (sheet 'Samples'); n = 1
# MAPK14 = conditions: read-out: apparent Kd, n = 1
# JAK2 = conditions: read-out: apparent Kd, n = 1
# PRKD2 = conditions: read-out: apparent Kd, n = 1
# MAP2K5 = conditions: read-out: apparent Kd, n = 1
# CDK16 = conditions: read-out: apparent Kd, n = 1
# CDKL5 = conditions: read-out: apparent Kd, n = 1
# EPHB6 = conditions: read-out: apparent Kd, n = 1
# CDK17 = conditions: read-out: apparent Kd, n = 1
# FLT4 = conditions: read-out: apparent Kd, compound concentrations: 100 nM and 1000 nM (sheet 'Samples'), n = 1
# AURKB = conditions: read-out: apparent Kd; compound concentrations: 100 nM and 1000 nM (sheet 'Samples'), CATDS: 5.6735057475689701E-2; n = 1
# [1] = compound concentrations:100 nM and 1000 nM (sheet 'Samples')
smiles,measurement,setting,value
CS(=O)(=O)Cc1ccc(Nc2nccc(-c3c(-c4cccc(NC(=O)c5c(F)cccc5F)c4)nn4ccccc34)n2)cc1 [GSK323543A],potency estimated from few doses,"BTK; compound concentrations: 100 nM and 1000 nM (sheet 'Samples'), CATDS: 6.87410205009992E-2",1140 nM
COc1cc2ncn(-c3cc(OCc4ccncc4)c(C(N)=O)s3)c2cc1OC [GSK336313A],potency estimated from few doses,NQO1,1230 nM
COc1cc2ncn(-c3cc(OCCCc4ccccc4)c(C(N)=O)s3)c2cc1OC [GSK205189A],potency estimated from few doses,EPHA5; [1],720 nM
same,potency estimated from few doses,EPHB1; [1],958 nM
same,potency estimated from few doses,PLK4; [1],1240 nM
same,potency estimated from few doses,TNK2; [1],48.2 nM
CNc1nccc(-c2c(-c3ccc(F)cc3)ncn2C2CCN(C)CC2)n1 [SB-222903],potency estimated from few doses,DDR2,625 nM
same,potency estimated from few doses,EPHA5; [1],465 nM
same,potency estimated from few doses,"MAPK14; compound concentrations: 100 nM and 1000 nM (sheet 'Samples'), CATDS: 0.13479921836841699",29.9 nM
CN1CCN(c2ccc(Nc3nc(N)c(C(=O)c4ccc5c(c4)OCCO5)s3)cc2)CC1 [RO0505124-000],potency estimated from few doses,"JAK2; compound concentrations: 100 nM and 1000 nM (sheet 'Samples'), CATDS: 0.61009142123011895",50.1 nM
Fc1ccc(-c2c(-c3ccncc3)[nH]c3nccnc23)cc1 [RO1155697-000],potency estimated from few doses,DDR2,886 nM
same,potency estimated from few doses,"MAPK14; compound concentrations: 100 nM and 1000 nM (sheet 'Samples'), CATDS: 5.8125054995699497E-2",449 nM
same,potency estimated from few doses,NQO1,1590 nM
same,potency estimated from few doses,PRKD2; [1],962 nM
COc1cc2ncn(-c3cc(OCc4cccs4)c(C(N)=O)s3)c2cc1OC [GSK312948A],potency estimated from few doses,MAP2K5; [1],461 nM
Nc1nc(N)c2nc(-c3ccccc3)[nH]c2n1 [SKF-12778],potency estimated from few doses,BTK; [1],1330 nM
same,potency estimated from few doses,JAK2; [1],66.2 nM
same,potency estimated from few doses,MAPK14; [1],973 nM
Cc1ccc(O)cc1Nc1ccnc2ccc(C(C)(C)C)cc12 [GW856805X],potency estimated from few doses,"EPHA5; compound concentrations: 100 nM and 1000 nM (sheet 'Samples'), CATDS: 8.5514092870098604E-2",16.4 nM
same,potency estimated from few doses,"EPHB1; compound concentrations: 100 nM and 1000 nM (sheet 'Samples'), CATDS: 6.9197667639957702E-2",25.7 nM
CN1CCc2ccc(Nc3nccc(-c4c(-c5cccc(NC(=O)c6c(F)cccc6F)c5)nc5ccccn45)n3)cc2C1.Cl [GSK1010829B],potency estimated from few doses,"BTK; compound concentrations: 100 nM and 1000 nM (sheet 'Samples'), CATDS: 5.3394659124358E-2",497 nM
Cl.Cn1c(=O)c(Cc2ccc(F)cc2F)cc2cnc(NC3CCOCC3)nc21 [RO3308757-001],potency estimated from few doses,EPHA5; [1],399 nM
same,potency estimated from few doses,EPHB1; [1],541 nM
same,potency estimated from few doses,MAPK14; [1],442 nM
same,potency estimated from few doses,PLK4; [1],963 nM
same,potency estimated from few doses,TNK2; [1],230 nM
CC(C)c1nc(-c2ccc(F)c(NS(=O)(=O)c3c(F)cccc3F)c2)c(-c2ccnc(Nc3ccc(N4CCOCC4)nc3)n2)s1 [GSK1804250A],potency estimated from few doses,CDK16; [1],1890 nM
same,potency estimated from few doses,CDKL5; [1],984 nM
same,potency estimated from few doses,EPHB6; [1],738 nM
same,potency estimated from few doses,PLK4; [1],403 nM
same,potency estimated from few doses,PRKD2; [1],232 nM
same,potency estimated from few doses,TNK2; [1],232 nM
CC(C)c1nc(-c2cccc(NS(=O)(=O)c3c(F)cccc3F)c2)c(-c2ccnc(Nc3ccc(N4CCOCC4)nc3)n2)s1.Cl [GSK1723980B],potency estimated from few doses,"BTK; compound concentrations: 100 nM and 1000 nM (sheet 'Samples'), CATDS: 1.5505297907028599E-2",1260 nM
same,potency estimated from few doses,"CDK16; compound concentrations: 100 nM and 1000 nM (sheet 'Samples'), CATDS: 2.4648897890500801E-2",294 nM
same,potency estimated from few doses,"CDK17; compound concentrations: 100 nM and 1000 nM (sheet 'Samples'), CATDS: 1.84448623420372E-2",647 nM
same,potency estimated from few doses,"CDKL5; compound concentrations: 100 nM and 1000 nM (sheet 'Samples'), CATDS: 1.7066760873740601E-2",848 nM
same,potency estimated from few doses,"EPHB6; compound concentrations: 100 nM and 1000 nM (sheet 'Samples'), CATDS: 2.4657232775903402E-2",294 nM
same,potency estimated from few doses,FLT4; CATDS: 3.28978835638193E-2,161 nM
same,potency estimated from few doses,"PLK4; compound concentrations: 100 nM and 1000 nM (sheet 'Samples'), CATDS: 6.4259568423255198E-2",54.8 nM
same,potency estimated from few doses,"PRKD2; compound concentrations: 100 nM and 1000 nM (sheet 'Samples'), CATDS: 3.4388885610582398E-2",149 nM
same,potency estimated from few doses,"TNK2; compound concentrations: 100 nM and 1000 nM (sheet 'Samples'), CATDS: 1.9330772041295699E-2",558 nM
CC(C)c1nc(-c2cccc(NS(=O)(=O)c3c(F)cccc3F)c2F)c(-c2ccnc(Nc3ccc(N4CCOCC4)nc3)n2)s1 [GSK2008607A],potency estimated from few doses,"BTK; compound concentrations: 100 nM and 1000 nM (sheet 'Samples'), CATDS: 2.19270493489029E-2",1030 nM
same,potency estimated from few doses,"CDK16; compound concentrations: 100 nM and 1000 nM (sheet 'Samples'), CATDS: 3.1735932444665597E-2",424 nM
same,potency estimated from few doses,"CDK17; compound concentrations: 100 nM and 1000 nM (sheet 'Samples'), CATDS: 2.730533885315E-2",587 nM
same,potency estimated from few doses,"CDKL5; compound concentrations: 100 nM and 1000 nM (sheet 'Samples'), CATDS: 1.9051705210026099E-2",1650 nM
same,potency estimated from few doses,"EPHB6; compound concentrations: 100 nM and 1000 nM (sheet 'Samples'), CATDS: 2.9714339770291101E-2",487 nM
same,potency estimated from few doses,FLT4; CATDS: 2.2429602546286599E-2,967 nM
same,potency estimated from few doses,"PLK4; compound concentrations: 100 nM and 1000 nM (sheet 'Samples'), CATDS: 0.15679756420664201",38.7 nM
same,potency estimated from few doses,"PRKD2; compound concentrations: 100 nM and 1000 nM (sheet 'Samples'), CATDS: 3.65380455917537E-2",323 nM
same,potency estimated from few doses,"TNK2; compound concentrations: 100 nM and 1000 nM (sheet 'Samples'), CATDS: 3.47729479590888E-2",355 nM
COc1cc2nccc(Nc3ccc(Oc4ccccc4)cc3)c2cc1OC.Cl [GI261656A],potency estimated from few doses,"BTK; compound concentrations: 100 nM and 1000 nM (sheet 'Samples'), CATDS: 4.2074902264998597E-2",1400 nM
same,potency estimated from few doses,"MAP2K5; compound concentrations: 100 nM and 1000 nM (sheet 'Samples'), CATDS: 9.9796697062305095E-2",95.6 nM
COc1cccc(-n2cnc3c(N/N=C/c4ccncc4)ncnc32)c1 [GW813360X],potency estimated from few doses,"MAP2K5; compound concentrations: 100 nM and 1000 nM (sheet 'Samples'), CATDS: 0.129253463235972",2170 nM
NS(=O)(=O)CCc1cccc(Nc2nccc(-c3c(-c4cccc(NC(=O)c5c(F)cccc5F)c4)nn4ccccc34)n2)c1 [GSK336735A],potency estimated from few doses,AURKB,1260 nM
same,potency estimated from few doses,"BTK; compound concentrations: 100 nM and 1000 nM (sheet 'Samples'), CATDS: 6.9613472327250694E-2",756 nM
COc1ccc(-c2nc3n(c2-c2ccncc2)CCC3)cc1.COc1ccc(-c2nc3n(c2-c2ccncc2)CCC3)cc1.O=S(=O)(O)O.O=S(=O)(O)O [SKF-104493-B2],potency estimated from few doses,"MAPK14; compound concentrations: 100 nM and 1000 nM (sheet 'Samples'), CATDS: 0.181046976908248",687 nM
N#Cc1cccc(Nc2nccc(-c3cnn4ncccc34)n2)c1 [GW778894X],potency estimated from few doses,CDK16; [1],13 nM
same,potency estimated from few doses,CDK17; [1],44.8 nM
same,potency estimated from few doses,CDKL5; [1],6.82 nM
CC(=O)N1CCN(c2ccc(Nc3nccc(-c4sc(C(C)C)nc4-c4cccc(NS(=O)(=O)c5cccc(Cl)c5)c4)n3)cn2)CC1 [GSK1660437A],potency estimated from few doses,"CDK16; compound concentrations: 100 nM and 1000 nM (sheet 'Samples'), CATDS: 4.5005275972449597E-2",1070 nM
same,potency estimated from few doses,"CDK17; compound concentrations: 100 nM and 1000 nM (sheet 'Samples'), CATDS: 5.6429200744427303E-2",643 nM
same,potency estimated from few doses,"PLK4; compound concentrations: 100 nM and 1000 nM (sheet 'Samples'), CATDS: 0.17154832295699199",114 nM
same,potency estimated from few doses,"PRKD2; compound concentrations: 100 nM and 1000 nM (sheet 'Samples'), CATDS: 5.4931765235902902E-2",680 nM

# Source: PMC11062922 (Nature Chemical Biology, 2023)
